Over roughly 33,000 sequences, “E-score (-0.5 to 0.5)” has its median near -0.0014; the highest 2% begin near 0.25. Shown is part of a subset that was picked to be rich in the highest values.
The sequences below were run against T1, Cad1 (UniProt P24813) (assay: PBM E-score (8-mer binding enrichment) (E-score (-0.5 to 0.5)); higher = stronger / more preferred TF binding). Conditions: protein concentration: 100 nM; construct: GST-full length.
T1 sequence: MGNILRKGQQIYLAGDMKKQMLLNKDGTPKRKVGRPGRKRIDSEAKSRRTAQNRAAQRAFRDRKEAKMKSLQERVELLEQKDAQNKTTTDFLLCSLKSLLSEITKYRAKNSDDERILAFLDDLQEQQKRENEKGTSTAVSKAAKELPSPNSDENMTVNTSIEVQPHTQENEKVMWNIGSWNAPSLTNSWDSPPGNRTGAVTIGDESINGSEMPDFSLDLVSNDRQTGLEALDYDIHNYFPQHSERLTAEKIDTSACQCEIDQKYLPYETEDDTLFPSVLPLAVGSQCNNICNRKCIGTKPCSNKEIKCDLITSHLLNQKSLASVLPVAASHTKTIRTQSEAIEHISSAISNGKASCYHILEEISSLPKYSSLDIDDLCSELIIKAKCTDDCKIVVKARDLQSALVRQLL
Method: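 Universal 'all 10-mer' protein binding microarrays (Agilent AMADID 015681) probed with GST-tagged S. cerevisiae TFs (full-length or DBD) made by in vitro transcription/translation (PURExpress), about 100-200 nM. Bound TF was detected with fluorescent anti-GST. Each ungapped 8-mer (which stands for itself and its reverse complement) is scored by the PBM enrichment score (E-score), a modified Wilcoxon-Mann-Whitney statistic from -0.5 to +0.5, computed with the Universal PBM Analysis Suite. Scale: above 0.35 generally sequence-specific binding.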

Sequence	PBM E-score
CCCGGGTC	-0.242
AAAATAAC	-0.0367
GCTCAGCC	-0.143
CAGGGAAA	-0.054
AATTAATT	0.285
GACTATCC	-0.0732
ATATAATC	0.0826
AAGTAACG	-0.0002
AGTATCTC	0.178
ATTCAAGA	0.0376
CGCAGACG	0.257
CTGTAATA	0.143
CGTTGGTA	0.141
CAACGAAA	0.162
CAATCGCA	0.00664
GTAGATAA	0.251
ACCGTCAC	-0.176
CTCAGCAC	0.0326
AGCTCGAA	0.151
GCGAACAA	0.275
TCCGGGCA	0.00134
CGCTAGCA	-0.0293
GCTGACCC	-0.145
GCGATCGA	0.248
GTCGGTAA	-0.116

Sequence	PBM E-score
CGCGCTGA	0.219
AAGCGCGC	0.276
TTAACTAA	0.291
ATTAGTGG	0.163
AGTAAGCA	0.241
GGCATGCC	0.00621
AATTTAAC	0.124
ACGCACTG	-0.0467
ATACTTCA	-0.0179
AGTCACTA	0.0232
AATTATCC	0.0534
AATCACGT	0.184
AGTCGCGC	0.212
GCGCGTCA	0.0818
AGTCCACA	-0.141
CCCCCTGA	-0.414
CGTATGGC	0.14
ACATATAT	0.155
ATAATACC	0.215
GCAAATAC	0.0468
AGTTAGTC	-0.0819
GGCTTCAA	-0.139
CGCGCTAG	0.238
CTACCTCA	-0.107
ACACGCGT	0.258

Sequence	PBM E-score
AGCATGCC	-0.111
ATGGGGGC	-0.349
CAGGTTCA	-0.134
CATTACTA	0.25
AAGCTGAT	0.216
GGGTATAC	0.0548
ACTAATGC	0.275
ATTTGTAG	0.0654
ATCGTGCA	0.166
ACGGCGCT	-0.0736
ACATTGGT	0.0584
ATAATTCC	-0.00553
CACAGCGA	0.133
ACCCTCTA	-0.192
ACTCCACT	-0.0657
ATATCGCC	0.0776
ACAGGCAA	0.0554
AACGGATT	0.317
CCCTTGAC	-0.197
CACGTCTG	0.134
AACCAATG	0.109
CACGATTA	0.162
ATATTTGG	0.146
AACTTATT	0.142
CATGGAAA	0.161

Sequence	PBM E-score
ATCAATCA	0.13
CGATCGAC	0.272
CGAGTGTA	-0.0885
CGAGCTTA	0.214
GTCTGCTA	0.218
ATAGGTGA	-0.0537
GTTTATAA	0.264
TAATATAA	0.332
GAACTCGA	0.0968
CATATCGC	0.0925
GACAGATA	0.0715
GATATGGA	0.266
CCGGAGAC	0.036
CAATATAG	0.101
GGTCTCAA	-0.0801
AGCATCCA	-0.168
GAAGATTA	0.181
ACTAGGAT	-0.0418
TCATATGA	0.321
AGTACACA	0.0961
TGGAACAA	0.144
ATCAGCAG	0.191
CCGATTGA	0.144
CAAAGAGA	-0.113
CCAGCCCG	-0.102

Sequence	PBM E-score
ACGTAATG	0.147
CCCTCCCG	-0.226
ACGTAATA	0.311
CATCGTGC	0.162
AATTTATC	0.293
CAAATTTC	0.201
ATAAGCAA	0.296
AATTGATG	0.251
ACTTATCA	0.116
AAATTTGA	0.325
CTATTAAC	0.141
CAGGTGCC	-0.0801
ACATAACA	0.273
CGGAAACG	-0.0175
GGCTCATA	0.0877
AACTTGAT	0.268
CGTAGATA	0.113
AATCTAGG	0.00096
ACCCTCTC	-0.183
AGCGCGCA	0.355
CTGTTGGC	-0.202
GTTATTTA	0.153
GCTCGCTA	-0.0118
TAAACTAA	0.186
CATAACTC	-0.0187

Sequence	PBM E-score
GCGTCGAC	0.252
AGGAGACT	-0.286
AAATTAAA	0.257
CTAAGCTA	0.135
GCAATCCA	0.0441
GACCTCCC	-0.247
AGTCAGGC	0.294
TCGCGTAA	0.19
TAGTTATA	0.068
AGTGATTC	0.11
ATTAGATG	0.263
GCGCATTA	0.265
CACCGCCC	-0.0109
CACGGATA	0.22
ACTCTCGG	-0.0764
AATATTCC	0.297
CTGGCTAC	-0.259
AACCTTGG	-0.168
ACGAATAC	0.132
ACAATTGG	-0.0197
AAGACAAG	0.0865
GGGGATGA	-0.094
ACGCGGCC	-0.0773
CGCTGACA	0.297
ATAACGAA	0.258

Sequence	PBM E-score
GGAAGAAA	-0.0518
GGTCCGAA	0.143
CGAACCGC	-0.0247
GCTGGGCC	-0.297
CTGCCGCA	-0.0367
AAGAGCCA	0.0145
ACATCCCG	0.147
GGCTTAAC	0.0615
AGCGCTTA	0.336
ATTGATTC	0.12
ACAACCAG	0.145
ACATGGCC	0.141
TCTTACCA	-0.131
CCTAGATA	-0.0467
AATATGTG	0.251
ACGGCTGA	0.0503
CGATCCGC	0.163
GGTTTCAC	0.00803
AAATAAAA	-0.0112
ACATTGTG	-0.0593
GACAAGTC	0.00519
AGCTAGCT	0.162

Reference: the supplement of paper PMC3334620
